# The supplement of paper PMC11417369
# ± gives the standard deviation of the averaged measurements. Whole data set: some 25,000 sequences, median “ln(normalized median fluorescence intensity)” near 10, cut for the highest 2% near 12. Shown is part of a subset that was picked to be rich in the highest values.
# System: PfAP2-G AP2 domain (GST-tagged)
# Experiment: gcPBM binding intensity (ln(normalized median fluorescence intensity)); higher = stronger DNA binding
# Procedure, shortened: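 Binding of GST-tagged P. falciparum DNA-binding domains, expressed in E. coli and used at about 25 μg on average, was carried out for 1 h in 1× PBS containing 1% milk, 0.2 mg/ml BSA, 0.5% salmon testes DNA and 0.03% Triton X-100. The target was an Agilent 4 × 180k array of primer-extended double-stranded 36-bp intergenic genomic probes plus negative controls, read with Alexa488 anti-GST antibody at 488 nm. Binding intensity is the highest Masliner-normalised natural-log median intensity across replicate spots of either probe orientation.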
row,Sequence,gcPBM binding intensity (ln)
1,CGATATGTTCAATATTGTACTATTTATAATAATATG [XGTACX_site3051],11 ± 0.69
2,CATTAATATATATATACATGCACGTTTTAAAAAAAA [TGCATGCA_site875],10.1 ± 0.23
3,AAAAAAAAAAAAAAGAGTACACAGACGTTCAAAGGT [XGTACX_site7566],11.7 ± 0.77
4,CATATATACGCATACACACACACACCCACACCCACA [CACACA_site1725],10.6 ± 0.52
5,ATTTTTTTTAATTTGTACAAATTTTGTTCACAATTT [CACACA_negctrl_site1301],10.8 ± 0.4
6,GTATATATGTATGTATGTACGTATATAGTTATGTAT [XGTACX_site6769],11.6 ± 0.93
7,TACTGAAATAATTATTTAAACGTTTTTATATGTATT [CACACA_negctrl_site487],9.83 ± 0.042
8,AATGTACACCCACCCACACACAAACAAATATATATA [CACACA_site5521],11.4 ± 0.92
9,AAAAAATGCGACATGTGTACACATATATATATATAT [XGTACX_site1679],11.8 ± 0.99
10,GTTACATACCTATACACACACATATATAAATAAATA [CACACA_site6549],10.2 ± 0.18
11,ATTTATTTTGTTGTTGTTTTTATTTGATTGTTTTAT [CACACA_negctrl_site1275],9.785 ± 0.007
12,ATGGTATCTTTTAGAAGTACATCATGATAATAATTT [XGTACX_site5544],11.7 ± 0.91
13,TAAATTAATAAAAAGTGTACATAATATACATATATA [XGTACX_site8604],11.3 ± 0.66
14,ATCATAAAAGTATACACACATACATACATATGTACA [CACACA_site2641],10.8 ± 0.45
15,ATAAAATAATCTTATGCACACCAAAAATTTATATAA [CACACA_site8332],10.2 ± 0.12
16,CAATTTATAAAGAAAACACACATATACATAAATACA [CACACA_site4829],10.2 ± 0.16
17,TAGCGCATAAAAAAAAAAAAATATATACTAATAAAT [GTGCAC_negctrl_site276],9.57 ± 0.071
18,ACATATGACTATAATACACACTTGTATTATTAATAT [CACACA_site6951],9.98 ± 0.13
19,TATATTATATTTTTATGTACTTATTTATTTTGTTTC [XGTACX_site6145],11.3 ± 0.67
20,AATTATATAAGCCACGCATGTGTGCATAAAAATACA [TGCATGCA_site114],10.2 ± 0.14
21,AATATATATTAATACACACACACATATATATATATA [CACACA_site3786],10.3 ± 0.47
22,TTTATTATTTTTAGGAGTACACAAAATAAAACAAAT [XGTACX_site8841],11.6 ± 1

row,Sequence,gcPBM binding intensity (ln)
1,ACATAAATAATAAAAACACACATATGTACAGATATA [CACACA_site5112],11.1 ± 0.59
2,ATATGATTAATTAAGTGTACGTATTTATAATTATAA [XGTACX_site5783],11.7 ± 1
3,AAAAATAGTATAAGTAGTACAACTGAAAAGTTATGT [XGTACX_site7488],11.6 ± 0.86
4,AGGTCTATATAATAAGTGCATTTTTTTTTTTTTTTT [GTGCAC_site9664],10.2 ± 0.26
5,AATAAATATATATTCACACACAAACATATATATATA [CACACA_site4023],10.1 ± 0.45
6,ATGTACATTTTTTTCACACATACATTAATTTATGAG [CACACA_site5801],11.3 ± 0.87
7,GCACTCGTAAAAAGCACACATATAAAAACATTTATA [CACACA_site322],10.2 ± 0.26
8,AAAGAAGGGAAACACACACACACACCCACAAAAAAA [CACACA_site3766],10.3 ± 0.33
9,TACAAATTAATATGTACACACAAATATATATATATA [CACACA_site1977],11.4 ± 0.87
10,AGAAATTAATCGAGGTGTACGTACATCCAAATATAT [XGTACX_site7650],11.8 ± 1.2
11,TAAAATAAAAAAGTAGTACACACTTCACGATATTTT [CACACA_site3896],11.6 ± 0.91
12,ATATTATCACAAGGTGGTACACAAAAAAAAAAAAAA [XGTACX_site8224],11.4 ± 0.95
13,TTTTATTTTTTAGTAGTACACACTTTTTGTACCTTT [CACACA_site599],11.8 ± 1
14,ATAATCTGACAAATGTGTACACATATATATATATAT [XGTACX_site2379],11.6 ± 0.97
15,TTATATTTTTTTGAGTGTACTTTTTGTGTAAAATTC [XGTACX_site2155],11.5 ± 0.84
16,ACATCTAGGCTTATTTTATGATACATGTGAATATAT [TGCATGCA_negctrl_site325],9.79 ± 0.099
17,TATATATATATTATATGTACACAAGGAAATATGCAT [XGTACX_site5637],11.5 ± 0.75
18,TATATATATATAACAACACACACAGATCATAAAACT [CACACA_site8670],10.3 ± 0.27
19,TAGGTGTTAAAAAATACACACACAAAAAAAAAAAAA [CACACA_site7927],9.93 ± 0.45
20,ATATAGTAAATTGGTAGTACATAAAATGATTTTATG [XGTACX_site4143],11.6 ± 0.95
21,ATATTTATAATTTTTTGTACACATTTTTTAAAGATA [XGTACX_site1784],11.4 ± 0.9
22,TTACATGTAAAAGGTACACACATTATGTATACAAAT [CACACA_site1117],11.4 ± 0.88
